# Records with an inconclusive call do not appear. Calls of active or inactive are those of the source. How the source made its calls: active means hit-call score of the fitted dose curve at least 0.9, where 1 is the maximum; inconclusive means response in the unintended direction; inactive means score below 0.9.
# How the values were obtained:
# [1] = molecular target: human Histamine 1 Receptor (H1), HRH1 (gene 3269) (UniProt P35367); experiment: NVS_GPCR_hH1: NovaScreen (NVS) G Protein-Coupled Receptor Assay for human Histamine 1 Receptor (H1) (AID 2283268)
# Chain of human Histamine 1 Receptor (H1), HRH1 (gene 3269) (P35367 whole entry, looked up): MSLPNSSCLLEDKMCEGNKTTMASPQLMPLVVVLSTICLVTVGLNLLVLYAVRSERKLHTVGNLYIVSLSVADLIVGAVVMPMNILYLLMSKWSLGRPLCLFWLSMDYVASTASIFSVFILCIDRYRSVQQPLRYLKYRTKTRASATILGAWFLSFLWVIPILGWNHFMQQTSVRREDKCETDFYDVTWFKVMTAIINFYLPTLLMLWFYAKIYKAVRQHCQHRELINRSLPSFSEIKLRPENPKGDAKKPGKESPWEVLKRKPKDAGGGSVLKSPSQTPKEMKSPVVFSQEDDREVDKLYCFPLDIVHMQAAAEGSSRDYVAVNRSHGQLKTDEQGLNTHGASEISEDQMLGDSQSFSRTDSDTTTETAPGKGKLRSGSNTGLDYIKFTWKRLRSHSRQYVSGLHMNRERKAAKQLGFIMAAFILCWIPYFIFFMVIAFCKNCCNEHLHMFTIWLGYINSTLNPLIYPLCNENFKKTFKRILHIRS
# Summary of the method: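 Filter-based scintillation detection of radioligand binding to human H1, 1 h incubation; chemicals screened in duplicate at 25 uM, then concentration-response; signal loss relative to DMSO taken as activity.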
# [2] = molecular target: D(1A) dopamine receptor (Homo sapiens) (UniProt P21728); experiment: NVS_GPCR_hDRD1: NovaScreen (NVS) G Protein-Coupled Receptor Assay for human Dopamine Receptor D1 (DRD1) (AID 2283269)
# Chain of D(1A) dopamine receptor (Homo sapiens) (P21728 whole entry, looked up): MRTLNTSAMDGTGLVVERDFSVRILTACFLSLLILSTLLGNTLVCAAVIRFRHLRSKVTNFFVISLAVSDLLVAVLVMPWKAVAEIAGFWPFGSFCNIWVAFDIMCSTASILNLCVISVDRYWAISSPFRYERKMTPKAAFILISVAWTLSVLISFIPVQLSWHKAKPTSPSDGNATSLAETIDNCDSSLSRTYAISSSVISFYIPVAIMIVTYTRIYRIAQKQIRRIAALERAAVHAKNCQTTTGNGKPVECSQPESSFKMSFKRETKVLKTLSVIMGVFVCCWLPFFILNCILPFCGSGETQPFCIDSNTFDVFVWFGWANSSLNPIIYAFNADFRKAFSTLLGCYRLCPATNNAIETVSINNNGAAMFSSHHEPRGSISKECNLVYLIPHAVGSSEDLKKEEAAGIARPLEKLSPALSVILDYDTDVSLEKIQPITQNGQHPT
# Summary of the method: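 Extracted HEK293 DRD1 is incubated 1 h with compound and a tritiated or iodinated radioligand, then filtered and counted. Screening runs 25 uM in duplicate with on-plate positive and negative controls.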
# [3] = molecular target: Muscarinic acetylcholine receptor M3 (Homo sapiens) (UniProt P20309); experiment: NVS_GPCR_hM3: NovaScreen (NVS) G Protein-Coupled Receptor Assay for human Muscarinic, M3 Receptor (AID 2283272)
# Summary of the method: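 Radioligand displacement binding on human M3 receptor in CHO-derived membranes, 1 h incubation, filter-based scintillation counting. Primary screen in duplicate at 25 uM; actives followed up in concentration series; loss of signal versus DMSO.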
# [4] = molecular target: Muscarinic acetylcholine receptor M5 (Homo sapiens) (UniProt P08912); experiment: NVS_GPCR_hM5: NovaScreen (NVS) G Protein-Coupled Receptor Assay for human Muscarinic, M5 Receptor (AID 2283275)
# Chain of Muscarinic acetylcholine receptor M5 (Homo sapiens) (P08912 whole entry, looked up): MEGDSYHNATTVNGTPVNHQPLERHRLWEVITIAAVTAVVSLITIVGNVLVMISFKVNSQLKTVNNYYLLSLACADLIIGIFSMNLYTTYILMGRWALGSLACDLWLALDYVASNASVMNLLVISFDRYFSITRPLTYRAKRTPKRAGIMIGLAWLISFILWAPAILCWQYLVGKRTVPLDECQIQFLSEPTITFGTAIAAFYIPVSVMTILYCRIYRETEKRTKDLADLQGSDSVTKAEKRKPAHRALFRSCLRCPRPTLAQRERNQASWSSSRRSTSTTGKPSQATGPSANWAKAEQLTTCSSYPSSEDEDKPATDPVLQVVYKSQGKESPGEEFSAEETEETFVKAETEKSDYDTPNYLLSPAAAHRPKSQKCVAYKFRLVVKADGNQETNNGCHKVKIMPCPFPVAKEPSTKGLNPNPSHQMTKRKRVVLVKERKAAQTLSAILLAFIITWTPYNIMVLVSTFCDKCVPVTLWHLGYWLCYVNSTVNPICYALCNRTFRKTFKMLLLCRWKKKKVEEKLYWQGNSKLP
# Summary of the method: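 Chemicals passing a primary duplicate screen at 25 uM were run as singleton concentration series, maximum 50 uM. Displacement of a specific radioligand from CHO-extracted receptor was read by filter scintillation after 1 h, relative to DMSO.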
# [5] = molecular target: Neuropeptide Y receptor type 2 (Homo sapiens) (UniProt P49146); experiment: NVS_GPCR_hNPY2: NovaScreen (NVS) G Protein-Coupled Receptor Assay for human Neuropeptide Receptor Y2 (NPY2) (AID 2283277)
# Chain of Neuropeptide Y receptor type 2 (Homo sapiens) (P49146 whole entry, looked up): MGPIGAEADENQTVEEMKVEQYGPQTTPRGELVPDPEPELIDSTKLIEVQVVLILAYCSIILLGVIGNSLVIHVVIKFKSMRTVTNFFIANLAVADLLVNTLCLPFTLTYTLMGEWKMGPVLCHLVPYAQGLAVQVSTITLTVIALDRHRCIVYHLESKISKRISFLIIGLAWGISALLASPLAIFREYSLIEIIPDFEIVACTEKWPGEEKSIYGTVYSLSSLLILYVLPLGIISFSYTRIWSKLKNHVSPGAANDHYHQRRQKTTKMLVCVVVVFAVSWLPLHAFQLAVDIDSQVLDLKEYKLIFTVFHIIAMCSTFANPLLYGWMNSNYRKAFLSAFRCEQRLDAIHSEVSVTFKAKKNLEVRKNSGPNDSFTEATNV
# Summary of the method: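 Chemicals were first tested in duplicate at 25 uM, then actives in singleton concentration series to 50 uM. Tracer binding to SK-N-MC-derived protein measured cell-free after 1 h via filter scintillation; signal loss relative to DMSO.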
# [6] = molecular target: human Opioid Receptor Delta 1 (Opiate D1), OPRD1 (gene 4985) (UniProt P41143); experiment: NVS_GPCR_hOpiate_D1: NovaScreen (NVS) G Protein-Coupled Receptor Assay for human Opioid Receptor Delta 1 (Opiate D1) (AID 2283280)
# Chain of human Opioid Receptor Delta 1 (Opiate D1), OPRD1 (gene 4985) (P41143 whole entry, looked up): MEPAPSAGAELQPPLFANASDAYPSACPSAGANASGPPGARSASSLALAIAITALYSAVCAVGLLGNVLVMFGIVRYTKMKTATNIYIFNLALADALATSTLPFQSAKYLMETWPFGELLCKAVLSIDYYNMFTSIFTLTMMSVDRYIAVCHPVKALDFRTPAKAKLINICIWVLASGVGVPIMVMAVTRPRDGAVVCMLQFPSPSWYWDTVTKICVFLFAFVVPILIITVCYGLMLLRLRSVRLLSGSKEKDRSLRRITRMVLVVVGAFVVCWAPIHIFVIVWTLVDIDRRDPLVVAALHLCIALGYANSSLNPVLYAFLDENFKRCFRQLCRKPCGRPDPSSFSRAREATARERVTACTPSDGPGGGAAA
# Summary of the method: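 Membrane preparations from CHO cells bearing the human receptor were incubated 1 h with test chemical, and bound radioligand was counted after filtration. Actives from 25 uM duplicate screening were retested in concentration-response.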
# [7] = molecular target: human Purinergic Receptor P2Y, P2RY1 (gene 5028) (UniProt P47900); experiment: NVS_GPCR_hPY2: NovaScreen (NVS) G Protein-Coupled Receptor Assay for human Purinergic Receptor P2Y (AID 2283281)
# Summary of the method: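 Filtration scintillation readout of radioligand displacement on U937 extract, measured 1 h post-dosing. Single 25 uM duplicate screen, then singleton concentration series to 50 uM for chemicals passing threshold; DMSO as baseline.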
# [8] = molecular target: human Thromboxane A2 Receptor (TXA2), TBXA2R (gene 6915) (UniProt P21731); experiment: NVS_GPCR_hTXA2: NovaScreen (NVS) G Protein-Coupled Receptor Assay for human Thromboxane A2 Receptor (TXA2) (AID 2283282);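 further: actives reduce bound radioligand signal relative to DMSO baseline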
# Chain of human Thromboxane A2 Receptor (TXA2), TBXA2R (gene 6915) (P21731 whole entry, looked up): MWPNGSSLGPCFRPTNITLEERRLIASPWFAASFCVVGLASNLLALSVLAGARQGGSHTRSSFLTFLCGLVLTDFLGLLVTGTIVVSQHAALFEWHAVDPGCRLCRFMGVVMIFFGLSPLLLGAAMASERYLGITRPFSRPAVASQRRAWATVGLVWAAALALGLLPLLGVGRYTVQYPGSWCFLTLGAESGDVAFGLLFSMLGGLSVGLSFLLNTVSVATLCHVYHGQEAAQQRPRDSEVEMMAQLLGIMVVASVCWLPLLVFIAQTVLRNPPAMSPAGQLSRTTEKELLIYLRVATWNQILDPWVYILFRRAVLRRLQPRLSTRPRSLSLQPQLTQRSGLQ
# Summary of the method: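 Cell-free radioligand binding on membrane protein from human platelets; radioligand displacement read by filter-based scintillation counting after 1 h. Primary screen in duplicate at 25 uM, actives then run in concentration series; loss of signal versus DMSO.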
# [9] = molecular target: Muscarinic acetylcholine receptor M1 (Homo sapiens) (UniProt P11229); experiment: NVS_GPCR_hM1: NovaScreen (NVS) G Protein-Coupled Receptor Assay for human Muscarinic, M1 Receptor (AID 2283270)
# Summary of the method: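 Actives from a duplicate 25 uM single-point screen were retested in concentration series. Binding measured as displacement of a radioligand from CHO-derived receptor preparation, 1 h incubation, filtration and scintillation counting, analysed as signal loss against DMSO.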
# [10] = molecular target: Muscarinic acetylcholine receptor M2 (Homo sapiens) (UniProt P08172); experiment: NVS_GPCR_hM2: NovaScreen (NVS) G Protein-Coupled Receptor Assay for human Muscarinic, M2 Receptor (AID 2283273)
# Chain of Muscarinic acetylcholine receptor M2 (Homo sapiens) (P08172 whole entry, looked up): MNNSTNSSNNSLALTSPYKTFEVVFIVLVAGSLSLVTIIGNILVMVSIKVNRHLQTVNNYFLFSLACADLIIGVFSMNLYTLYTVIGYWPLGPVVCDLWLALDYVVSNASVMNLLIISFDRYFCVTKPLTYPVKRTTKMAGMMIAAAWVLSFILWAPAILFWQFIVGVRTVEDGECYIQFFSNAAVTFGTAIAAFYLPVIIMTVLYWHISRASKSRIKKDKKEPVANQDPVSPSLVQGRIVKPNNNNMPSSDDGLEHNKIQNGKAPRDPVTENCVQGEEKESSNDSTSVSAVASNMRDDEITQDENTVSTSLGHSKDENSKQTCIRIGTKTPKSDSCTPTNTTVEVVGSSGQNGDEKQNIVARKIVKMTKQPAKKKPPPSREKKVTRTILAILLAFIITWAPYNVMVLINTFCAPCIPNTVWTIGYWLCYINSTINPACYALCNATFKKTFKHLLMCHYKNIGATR
# Summary of the method: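 CHO-expressed human M2 receptor preparation, competitive displacement of a radioligand read by filter-based scintillation counting after 1 h. Single 25 uM duplicate screen, then concentration-response follow-up of actives; DMSO baseline.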
# [11] = molecular target: human Muscarinic, M4 Receptor, CHRM4 (gene 1132) (UniProt P08173); experiment: NVS_GPCR_hM4: NovaScreen (NVS) G Protein-Coupled Receptor Assay for human Muscarinic, M4 Receptor (AID 2283274)
# Chain of human Muscarinic, M4 Receptor, CHRM4 (gene 1132) (P08173 whole entry, looked up): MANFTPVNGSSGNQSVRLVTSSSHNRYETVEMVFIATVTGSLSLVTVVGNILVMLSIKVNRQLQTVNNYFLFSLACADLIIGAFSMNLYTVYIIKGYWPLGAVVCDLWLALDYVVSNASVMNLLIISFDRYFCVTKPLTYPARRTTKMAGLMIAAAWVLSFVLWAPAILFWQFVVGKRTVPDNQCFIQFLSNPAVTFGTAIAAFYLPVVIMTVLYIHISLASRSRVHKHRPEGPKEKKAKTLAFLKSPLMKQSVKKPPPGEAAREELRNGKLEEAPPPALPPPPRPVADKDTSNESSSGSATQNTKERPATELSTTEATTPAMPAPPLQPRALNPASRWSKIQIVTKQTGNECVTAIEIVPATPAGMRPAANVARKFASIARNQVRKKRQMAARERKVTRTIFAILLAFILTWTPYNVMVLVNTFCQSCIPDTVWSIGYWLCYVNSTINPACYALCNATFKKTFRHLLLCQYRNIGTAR
# Summary of the method: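 Filter-based scintillation counting of radioligand bound to CHO-expressed human M4 preparations after 1 h; loss of signal fitted versus DMSO. Initial duplicate testing at 25 uM, concentration-response follow-up for actives.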
# [12] = system: rabbit Platelet Activating Factor Receptor (PAF), gene 100354046; experiment: NVS_GPCR_rabPAF: NovaScreen (NVS) G Protein-Coupled Receptor Assay for rabbit Platelet Activating Factor Receptor (PAF) (AID 2283287)
# Summary of the method: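 Rabbit platelet membrane preparation; radioligand displacement read by filter-based scintillation counting 1 h after dosing, loss of signal versus DMSO. Primary screen in duplicate at 25 uM, actives followed up in concentration series.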
# [13] = molecular target: human Neuropeptide Receptor Y1 (NPY1), NPY1R (gene 4886) (UniProt P25929); experiment: NVS_GPCR_hNPY1: NovaScreen (NVS) G Protein-Coupled Receptor Assay for human Neuropeptide Receptor Y1 (NPY1) (AID 2283276)
# Chain of human Neuropeptide Receptor Y1 (NPY1), NPY1R (gene 4886) (P25929 whole entry, looked up): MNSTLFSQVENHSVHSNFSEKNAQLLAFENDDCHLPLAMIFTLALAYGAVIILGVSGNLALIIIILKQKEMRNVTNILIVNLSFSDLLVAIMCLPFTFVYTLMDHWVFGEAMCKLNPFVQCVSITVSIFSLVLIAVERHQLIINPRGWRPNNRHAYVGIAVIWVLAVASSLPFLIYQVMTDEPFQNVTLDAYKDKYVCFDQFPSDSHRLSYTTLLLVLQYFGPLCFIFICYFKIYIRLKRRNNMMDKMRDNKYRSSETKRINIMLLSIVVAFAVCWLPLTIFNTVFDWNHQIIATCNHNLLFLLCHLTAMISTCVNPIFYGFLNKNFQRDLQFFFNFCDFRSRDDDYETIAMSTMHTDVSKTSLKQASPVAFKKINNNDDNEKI
# Summary of the method: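 Displacement of specific radioligand from NPY1 receptor of SK-N-MC origin, read by filtration and scintillation after 1 h. Compounds first tested at 25 uM in duplicate, then actives in concentration series; signal loss relative to DMSO.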
# [14] = molecular target: human Neurokinin, NK2 Receptor, TACR2 (gene 6865) (UniProt P21452); experiment: NVS_GPCR_hNK2: NovaScreen (NVS) G Protein-Coupled Receptor Assay for human Neurokinin, NK2 Receptor (AID 2283278);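 further: actives reduce bound radioligand signal relative to DMSO baseline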
# Chain of human Neurokinin, NK2 Receptor, TACR2 (gene 6865) (P21452 whole entry, looked up): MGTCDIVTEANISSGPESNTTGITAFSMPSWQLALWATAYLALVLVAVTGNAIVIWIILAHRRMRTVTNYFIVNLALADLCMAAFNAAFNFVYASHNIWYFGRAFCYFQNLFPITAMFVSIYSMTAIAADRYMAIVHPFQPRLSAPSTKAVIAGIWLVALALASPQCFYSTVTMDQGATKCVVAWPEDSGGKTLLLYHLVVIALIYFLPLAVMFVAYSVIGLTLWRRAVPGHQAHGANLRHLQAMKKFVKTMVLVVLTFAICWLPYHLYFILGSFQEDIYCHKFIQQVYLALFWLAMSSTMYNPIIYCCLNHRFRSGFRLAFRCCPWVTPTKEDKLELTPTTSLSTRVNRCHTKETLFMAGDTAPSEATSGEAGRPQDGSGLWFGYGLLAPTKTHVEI
# Summary of the method: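 Test chemicals displace a radioligand from receptor prepared from CHO cells in a cell-free format, read after 4 hours by scintillation counting on filters. Screening starts at 25 uM in duplicate, and active chemicals then go to concentration series.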
# [15] = molecular target: human Orphanin, Opioid Related Nociceptin Receptor 1 (ORL1), OPRL1 (gene 4987) (UniProt P41146); experiment: NVS_GPCR_hORL1: NovaScreen (NVS) G Protein-Coupled Receptor Assay for human Orphanin, Opioid Related Nociceptin Receptor 1 (ORL1) (AID 2283283)
# Chain of human Orphanin, Opioid Related Nociceptin Receptor 1 (ORL1), OPRL1 (gene 4987) (P41146 whole entry, looked up): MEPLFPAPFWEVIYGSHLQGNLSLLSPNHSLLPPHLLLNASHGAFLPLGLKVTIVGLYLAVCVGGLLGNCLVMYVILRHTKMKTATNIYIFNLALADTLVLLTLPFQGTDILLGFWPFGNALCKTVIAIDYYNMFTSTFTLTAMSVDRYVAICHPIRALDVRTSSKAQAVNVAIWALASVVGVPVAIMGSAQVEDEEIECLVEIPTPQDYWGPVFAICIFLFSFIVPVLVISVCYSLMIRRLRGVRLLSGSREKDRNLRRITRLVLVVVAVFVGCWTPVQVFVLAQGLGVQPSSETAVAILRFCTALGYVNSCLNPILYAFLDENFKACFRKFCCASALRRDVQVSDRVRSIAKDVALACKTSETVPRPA
# Summary of the method: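 Cell-free binding using HEK293-derived receptor protein: radioligand displacement measured by filter scintillation 1 hour after dosing. Primary testing at 25 uM in duplicate, followed by singleton concentration series up to 50 uM; DMSO served as negative control.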
# [16] = molecular target: mouse Cholecystokinin, CCK1 Receptor (CCKA), Cckar (gene 12425) (UniProt O08786); experiment: NVS_GPCR_mCCKAPeripheral: NovaScreen (NVS) G Protein-Coupled Receptor Assay for mouse Cholecystokinin, CCK1 Receptor (CCKA) (AID 2283285)
# Summary of the method: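 Chemicals were first screened in duplicate at 25 uM, with those meeting threshold (e.g., 30% inhibition) retested in singleton concentration series to 50 uM maximum. Binding of radioligand to mouse pancreatic membranes was read after 2 h by filtration and scintillation counting.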
# [17] = molecular target: human Neurotensin Receptor (NTS), NTSR1 (gene 4923) (UniProt P30989); experiment: NVS_GPCR_hNTS: NovaScreen (NVS) G Protein-Coupled Receptor Assay for human Neurotensin Receptor (NTS) (AID 2283279)
# Summary of the method: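 Compounds competed with a radiolabelled ligand for binding to CHO-derived human neurotensin receptor; bound signal counted after filtration, 1 h. Screened first at a single concentration of 25 uM in duplicate, then concentration series to 50 uM maximum for actives.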
smiles,measurement,setting,value
CCCCCCCCCCCCCCCCOS(=O)(=O)O,AC50,[1],18.1 µM (active)
same,AC50,[2],4.49 µM (active)
same,AC50,[3],8.33 µM (active)
same,AC50,[4],8.94 µM (active)
same,outcome,[5],inactive
same,AC50,[6],3.9 µM (active)
same,AC50,[7],5.47 µM (active)
same,AC50,[8],12.5 µM (active)
Cc1nccn1-c1ccc(Sc2cccc(C3(C(N)=O)CCOCC3)c2)cc1,AC50,[9],7.4 µM (active)
same,outcome,[3],inactive
same,AC50,[10],6.6 µM (active)
same,AC50,[11],6.73 µM (active)
same,outcome,[4],inactive
same,AC50,[12],15.8 µM (active)
CCN(CC)C(=S)SSC(=S)N(CC)CC,AC50,[13],17.5 µM (active)
same,AC50,[14],1.35 µM (active)
same,AC50,[15],14 µM (active)
CCCCCCCC/C=C\CCCCCCCC(=O)OC[C@@H](O)[C@H]1OC[C@H](O)[C@H]1O,AC50,[2],34.5 µM (active)
same,outcome,[5],inactive
same,AC50,[8],25 µM (active)
C=CCc1cc(S(=O)(=O)c2ccc(O)c(CC=C)c2)ccc1O,AC50,[2],9.78 µM (active)
same,outcome,[11],inactive
same,AC50,[4],25 µM (active)
same,AC50,[14],20.6 µM (active)
same,AC50,[6],15.5 µM (active)
same,AC50,[8],6.66 µM (active)
same,outcome,[15],inactive
same,AC50,[12],20 µM (active)
CC(C)C(=O)Nc1ccc([N+](=O)[O-])c(C(F)(F)F)c1,AC50,[8],4.96 µM (active)
same,outcome,[16],inactive
NNC(=O)c1ccncc1,AC50,[14],2.18 µM (active)
CCCCCCCCN(C)C,outcome,[1],inactive
same,AC50,[17],16.7 µM (active)
CC[C@H](C)C(=O)O[C@H]1C[C@H](O)C=C2C=C[C@H](C)[C@H](CC[C@@H](O)C[C@@H](O)CC(=O)O)[C@H]21,outcome,[8],inactive
CCCCOC(=O)c1ccccc1,outcome,[8],inactive
CCCCCCCCCC,outcome,[2],inactive
same,outcome,[10],inactive
same,outcome,[11],inactive
same,outcome,[13],inactive
same,outcome,[14],inactive
same,outcome,[12],inactive
